# Choline anaer gr – growth inhibitors of anaerobic choline-fed gram-negatives, minimal medium, absorbance; 55,000 tested, 0.2% active; calls only; Gram-negative bacterium anaerobic choline minimal medium; stronger effect = lower value; call rule not given here
# Calls only; n = inactive; + = active, no number; ! = not active in a repeat. This excerpt belongs to a sample that is enriched for hits.
SMILES,Choline anaer gr
O=C(C1CC(=O)N(c2ccccc2)C1)N1CCN(c2ncnc3c2nnn3-c2cccc(F)c2)CC1 (stereo not drawn),n
O=C(CC1CC1)N1CCCN(Cc2noc(-c3ccccc3)n2)CC1,+
CN(C)c1ccc(NC(=O)c2ccc(Br)cc2)c(C(=O)O)c1,n
Cc1cc(-c2ccc(C)c(S(=O)(=O)N3CCC(CN4CCc5ccccc5C4)CC3)c2)on1,n
CC(Oc1ccc(C(C)C)cc1)C(=O)Nc1ccc2c(c1)NC(=O)CO2 (stereo not drawn),n
CC(C)NC(=O)Cn1cnc2c(sc3ncccc32)c1=O,n
O=C(CN1N=C(c2ccccc2F)c2cc(Cl)ccc2S1(=O)=O)NCc1ccccc1,n
CC[N+](CC)(CC)CCOc1ccc(/C=C/c2ccccc2)cc1,+!
COc1cc(CC2C(=O)Nc3ccccc32)cc(Cl)c1OC (stereo not drawn),n
O=[N+]([O-])c1ccc2c(c1)S(=O)(=O)C=C2,+!
O=C(c1ccc(NC2CCCC2)nn1)N1CCc2ccccc21,n
O=C(Nc1ccc(N2CCN(C3CCCCC3)CC2)cc1C(=O)O)c1ccccc1Cl,n
CN(C)c1ccc(NS(=O)(=O)N2CCOCC2)cc1C(=O)O,n
Cc1cc(F)ccc1NC(=O)C1Oc2ccccc2NC1=O (stereo not drawn),n
COc1ccc(CNc2ccc(C(=O)N3CCc4ccccc43)nn2)cc1,+
O=C(Cn1nc2c3sccc3ncn2c1=O)Nc1ccccc1,n
CCc1ccc(NC(=O)Nc2c(-c3ccccc3)[nH]c3ccccc23)cc1,+
Cc1ccc(C2Nc3ccccc3-n3cc4c(=O)n(C)c(=O)n(C)c4c32)c(O)c1 (stereo not drawn),+
CC1CCC2(CC1)NCCN=C2NCc1ccc(C(F)(F)F)cc1 (stereo not drawn),n
Cc1ccc(NC(=O)c2ccc3nnc(C)n3c2)cc1F,n
Cc1nc(N2CCOCC2)ncc1C(=O)NC1CCCC1,n
CC(C)CN1CCN(S(=O)(=O)c2ccc(-c3nnc(C(C)C)o3)o2)CC1,+
CCCCC/C=C\CC1OC1C/C=C\C/C=C\CCCC(=O)O (stereo not drawn),n
O=C1Nc2ccccc2C1Cc1ccc(Cl)cc1 (stereo not drawn),+
CCN(CC)CCCNC(=O)CCCN1C(=O)c2cccnc2Oc2ccc(Cl)cc21,n
SMILES,Choline anaer gr
CC/C=C\C/C=C\C/C=C\C/C=C\C/C=C\CCCCCC(=O)O,n
CCN1CCN(c2ccc(NC(=O)c3ccccc3Cl)c(C(=O)O)c2)CC1,n
O=C(NCCCN1CCN(c2ccccc2F)CC1)C1CCCc2c1[nH]c1ccccc21 (stereo not drawn),n
CC(C)c1ccc(-c2noc(SCC(=O)Nc3ccccc3Cl)n2)cc1,n
CC(C)c1ccc(-c2noc(SCC(=O)NCC3CCCO3)n2)cc1 (stereo not drawn),+
COC(=O)c1sccc1NC(=O)CN1CCCN(Cc2cccc(C)c2)S1(=O)=O,n
Cc1cc(C)cc(NC(=O)c2cnc(N(C)C)nc2)c1,n
CCC(=O)Nc1cccc(-c2noc(C3CCCN(C(=O)c4cc(OC)cc(OC)c4)C3)n2)c1 (stereo not drawn),n
COC1C=CO[C@@]2(C)Oc3c(C)c(O)c4c(O)c(c5c(nc6cc(C)ccn65)c4c3C2=O)NC(=O)C(C)=CC=CC(C)C(O)C(C)C(O)C(C)C(OC(C)=O)C1C (stereo partly drawn),n
COc1cccc(C2Nc3ccccc3-n3c(-c4ccccc4)c4c(=O)n(C)c(=O)n(C)c4c32)c1O (stereo not drawn),n
c1ccc2c(-c3nn4cnnc4s3)c[nH]c2c1,n
O=C(CCN(C(=O)c1ccc(Cl)cc1)C1CCCCC1)N1CCNCC1,n
O=C1Nc2ccccc2C1Cc1ccccc1F (stereo not drawn),n
CCN(CC)CCOc1ccc(Cc2ccccc2)cc1,n
O=c1ccc(-c2ccccc2)nn1CCc1nc(-c2cccc(Br)c2)no1,n
Cc1[nH]c(C)c(S(=O)(=O)N2CCC(C(=O)N3CCN(C4CCCCC4)CC3)CC2)c1C(=O)N1CCCC1,+
COc1ccc(NC(=O)Nc2c(-c3cccnc3)[nH]c3ccccc23)cc1,n
O=C(CCC(=O)N1CC=C(c2c[nH]c3ccccc23)CC1)NCc1cccc(Cl)c1,+
CC1CCN(c2ccc(NC(=O)c3ccccc3Cl)c(C(=O)O)c2)CC1,+
CCN(CC)S(=O)(=O)c1ccc2c(c1)cc(C(=O)NCCc1c[nH]c3ccccc13)n2C,n
CCn1c(=O)c(=O)n(CC(=O)NCCc2cccc(OC)c2)c2cccnc21,n
O=C(CCn1c2c(c3ccccc31)CCCC2)Nc1cccc2nsnc12,n
CN(C)c1ccc(NC(=O)c2ccccc2Cl)c(C(=O)O)c1,+
Cc1cccc(NC(=NCc2ccncc2)NC(=O)c2ccc3c(c2)OCO3)c1,+
Cc1oc(C2CCN(C(=O)NCC3CCCO3)CC2)nc1C(=O)N1CCSCC1 (stereo not drawn),n
SMILES,Choline anaer gr
CC(=O)N(Cc1ccccc1)c1nc2ccccc2n(CC(=O)Nc2cc(C)ccc2C)c1=O,n
COc1ccc(Cl)cc1NS(=O)(=O)c1c(C)sc(C)c1-c1cc(C)[nH]n1,n
COc1cccc(CNC(=O)c2cc(S(=O)(=O)N3CCCC3)ccc2Cl)c1,n
Cc1cccc(Cn2c(C)c(C)c3cc(C(=O)NCC4CCCO4)ccc32)c1 (stereo not drawn),n
COc1ccc(C2Nc3ccccc3-n3cc4c(=O)n(C)c(=O)n(C)c4c32)c(OC)c1 (stereo not drawn),+
Cc1[nH]c(C)c(S(=O)(=O)N2CCC(C(=O)N3CCC(C)CC3)CC2)c1C(=O)N1CCCCC1,n
CC(=O)NNC(=O)N1Cc2ccccc2Oc2ccc(Cl)cc21,n
O=C(c1coc(-c2ccccc2)n1)N1CCCN(Cc2noc(-c3ccccc3)n2)CC1,n
COc1ccccc1N1CCN(c2ccc(C(=O)N3CCc4ccccc43)nn2)CC1,n
CC(C)c1nnc(-c2ccc(S(=O)(=O)N3CCN(C(C)C)CC3)o2)o1,n
CCCN(CCC)C(=O)CCc1nc(-c2ccc(N3CCCC3)cc2)no1,n
CCOc1ccc(-c2nc(CSc3nc4ccccc4n4c(C)nnc34)c(C)o2)cc1,n
Cc1cc2n(n1)CCCN2C(=O)CCC(=O)NCCc1ccc(Cl)cc1,n
O=c1c2cn(Cc3ccccc3)c3ccccc3c-2nn1Cc1cccc(F)c1,n
COC(=O)c1ccc(COC(=O)c2ccc(N3C(=O)c4c(C)nc5ccccc5c4C3=O)cc2)cc1,n
Cc1cc(C)nc(NC(=O)CCn2nnc3cc(S(=O)(=O)N4CCCC4)ccc32)n1,n
O=C(Nc1ccc(Cl)cc1)N1CC=C(c2c[nH]c3ccccc23)CC1,n
Cn1c(=O)c2cn3c(c2n(C)c1=O)C(c1ccc(O)c(O)c1)Nc1ccccc1-3 (stereo not drawn),n
O=C(C1CCCN(c2nc3ccccc3n3cccc23)C1)N1CCN(c2ccc(F)cc2)CC1 (stereo not drawn),n
CC(C)(C)c1ccc(S(=O)(=O)Nc2ccc(-c3nnc(-c4ccccc4)o3)cc2)cc1,n
CCc1nc2nc3c(cn2n1)C(=O)CC(C)C3 (stereo not drawn),n
Cc1[nH]c(C)c(S(=O)(=O)N2CCC(C(=O)Nc3ccc(Cl)cc3)CC2)c1C(=O)N1CCCC1,n
COc1ccc(C(=O)NC(=NCc2ccncc2)Nc2ccccc2)cc1OC,n
